From PubChem BioAssay (NCATS) come the findings set out here.

Molecules are shown by their SMILES. Results filed as inconclusive are left out. Where a call stands in place of a potency, no number is given. Calls of active or inactive are those of the source. Calls come from the whole dose curve; as a rule, active = well fitted cell-killing curve with a large enough effect; inconclusive = small, poorly fitted or top-dose-only effect; inactive = flat fitted curve, though single readings scatter.
Potency is the fitted concentration of half-maximal effect.

This experiment in a line: qHTS of pediatric cancer cell lines to identify multiple opportunities for drug repurposing: Primary screen for RD cells (AID 1347104). Note: nearly all actives have a fitted effect of over 55% in size. To be noted: RD rhabdomyosarcoma viability, CellTiter-Glo luminescence, 48 h; series mostly up to 46 µM. The text has this: Drug repurposing or repositioning has been offered as a strategy for drug development in oncology programs. This approach has special potential for childhood cancers and other rare or orphan diseases, where the expected return on new drug development has been a disincentive to pharmaceuticals. […] In this project we exploit the poly-pharmacology of drugs to discover new indications via phenotypic screening of a panel of 19 well-characterized cell lines derived from solid tumors seen in children and adolescents. The goal is to identify approved drugs with previously unrecognized anticancer properties that has the potential to reveal new mechanisms and biological processes involved in carcinogenesis or drug resistance. We employed a titration-based paradigm (quantitative high-throughput screening or qHTS), where all compounds were tested at multiple concentrations for their effect on cell viability. Concentration-response curves (CRCs) were derived directly from the primary screen, and both potency and efficacy values were used to identify compounds with robust bioactivity profiles. We screened the NIH Chemical Genomics Center (NCGC) Pharmaceutical Collection (NPC) and Mechanism Interrogation Plate (MIPE) small molecule collections of approved and investigational compounds against these cell lines; and measured metabolically active cells after 48 hours of compound treatment as a proxy for cell viability. […] Assay Submitter: Nathalia J. Martinez, National Center for Advancing Translational Sciences, National Institutes of Health, Rockville, MD, USA; email: natalia.martinez@nih.gov Shen, M et al. Quantitative high-throughput phenotypic screening of pediatric cancer cell lines identifies multiple opportunities for drug repurposing. Oncotarget 2017 Dec 19;9(4):4758-4772. PMID 29435139.
The cells were obtained from University of North Carolina (UNC), Pediatric Preclinical Testing Program (PPT), and Coriell Institute (CI). qHTS cell viability assay: Cells were assayed in growth media at a density of 500-1,000 cells/well. Five microliters of cells were dispensed into 1,536-well, white, solid-bottom, TC-treated plates (Greiner Bio One) using a multidrop dispenser and incubated at 37 degrees C, 5% CO2, under a humidified atmosphere for 5 hours. Twenty-three nanoliters of compounds and controls (neutral control DMSO or positive control bortezomib at final concentration of 2.3 µM) were subsequently transferred by Kalypsys pintool. For primary screens, the MIPE collection was tested at 11-point dilutions (final concentrations range from 0.78 nM to 46 µM) and the NPC collection at 8-point dilutions (final concentrations range from 0.59 nM to 46 µM). Compounds tested in follow-up screens were assayed at 11-point dilutions. Cells were incubated for 48 hours, followed by addition of 3 µL of CellTiter-Glo (Promega). After a 15 min incubation at room temperature, samples were analyzed for luminescence intensity using a ViewLux High-throughput CCD imager equipped with clear filters.
Turning to `Cc1ccc(N=CN(C)C=Nc2ccc(C)cc2C)c(C)c1`, the Potency entry is “inactive”. Then `CCN(CC)C(C)C(=O)c1ccccc1` (stereo not given), with “inactive”; and `O=C1CN2CCOC2(c2ccccc2Cl)c2cc(Cl)ccc2N1` (stereo not given), with “inactive”.

Take `Clc1ccc(CSC(Cn2ccnc2)c2ccc(Cl)cc2Cl)cc1` (stereo not given): the Potency was 23.7 µM (active). With `CCC(=O)O[C@H]1CC[C@H]2[C@@H]3CCC4=CC(=O)CC[C@]4(C)[C@H]3CC[C@]12C` the entry was “inactive”. Then `COP(=O)(OC)OC=C(Cl)Cl`, with “inactive”; and `Cc1cccc(Cc2cnc[nH]2)c1C`, with “inactive”. Consider `CC(C(O)c1ccccc1)N(C)C/C=C/c1ccccc1` (stereo not given), for which the Potency entry is “inactive”. With `Nc1ccc(Cl)cc1C(=O)c1ccccc1F` the entry was “inactive”. For the molecule `Cc1c(Cl)c(=O)oc2cc(OP(=O)(OCCCl)OCCCl)ccc12`, the Potency result is “inactive”. With `NC(=O)OCCCc1ccccc1` the entry was “inactive”; with `CC(C)(O)C(Cl)(Cl)Cl`, “inactive”; with `CCS(=O)(=O)C(C)(C)S(=O)(=O)CC`, “inactive”. Then `COc1cc(CC(C)N)cc2c1OCO2` (stereo not given), with “inactive”; and `ClCCCN1CCN(c2cccc(Cl)c2)CC1`, with “inactive”. Then `CCNc1nc(Cl)nc(NCC)n1`, with “inactive”. For the molecule `COCC(=O)N(c1c(C)cccc1C)C(C)C(=O)OC` (stereo not given), the Potency entry is “inactive”. With `ClCc1cccc(Cl)c1` the entry was “inactive”. For the molecule `CCCCCCCCCCCC[N+](C)(C)CCOc1ccccc1`, the Potency is 23.7 µM (active). For `COc1cc(N)c(Cl)cc1C(=O)NC1CN2CCC1CC2` (stereo not given), the Potency entry was “inactive”.

For the molecule `NCc1cccnc1`, the Potency result was “inactive”. Then `O=c1[nH]c2cc(Cl)ccc2n1C1CCNCC1`, with “inactive”; and `Nc1ccc(N)cc1`, with “inactive”. Then `CC(=O)OC1(c2ccccc2)CCN(CCc2ccccc2)CC1`, with 62.3 µM (active); and `CC(Cc1ccc2c(c1)OCO2)NO` (stereo not given), with “inactive”.

For `CC(CC(C(N)=O)(c1ccccc1)c1ccccc1)N(C)C` (stereo not given), the Potency entry is “inactive”. Then `C[C@]12C=CC(=O)C=C1CC[C@@H]1[C@@H]2CC[C@@]2(C)[C@H]1CC[C@]2(C)O`, with “inactive”.

Turning to `CCCCC1C(=O)NC(=O)N(C2CCCCC2)C1=O` (stereo not given), the Potency entry is “inactive”. With `CC(C)NCC(O)c1ccc(N)c(C#N)c1` (stereo not given) the entry was “inactive”; with `COP(=O)(OC)C(O)C(Cl)(Cl)Cl` (stereo not given), “inactive”.

For `Cc1nc2ccccc2c(=O)n1-c1ccccc1Cl`, the Potency entry is “inactive”. With `C[C@]12CC[C@H](O)CC1=CC[C@@H]1[C@@H]2CC[C@]2(C)C(=O)CC[C@@H]12` the entry was “inactive”; with `CCC(=O)OC1(c2ccccc2)CCN(C)CC1`, “inactive”.

Regarding `c1cc2c(c(N3CCNCC3)c1)OCCO2`, the Potency entry is “inactive”. With `COP(=S)(OC)Oc1ccc(S(N)(=O)=O)cc1` the entry was “inactive”; with `CC(CC(C#N)(c1ccccc1)c1ccccc1)N(C)C` (stereo not given), 54.5 µM (active); with `O=C(CCCCl)c1ccc(F)cc1`, “inactive”. With `CC(C)C(Br)C(=O)NC(N)=O` (stereo not given) the entry was “inactive”. Then `COc1ccc(C(=O)N2CCCC2=O)cc1`, with “inactive”; and `COP(=S)(OC)Oc1ccc(Sc2ccc(OP(=S)(OC)OC)cc2)cc1`, with “inactive”.
